Measured values: PubChem BioAssay
Values joined by “and” are separate entries in the source; they are usually repeats but may differ in a detail not shown here. Equal values may be shown once. Results filed as inconclusive are left out. Active and inactive are the calls of the source.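 The calls were made as follows, unless noted: active = normalized viability below 100% at a tested concentration; inactive = the rest.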

Columns and labels:
[1] = stimulators of nuclear beta-catenin in C2C12, primary screen, imaging, WNT3A-conditioned medium, mouse C2C12, NPC library (AID 1117326; in the data active = nuclear beta-catenin stimulation mostly above about 4.2%, no sharp cut-off; inactive = mostly below about 10%); conditions: stronger effect = higher value
[2] = stimulators of insulin release from INS-1E, primary screen, cell-based, 5 mM glucose, NPC library (AID 1117329;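 active = compound raises insulin release from rat beta cells at 5 mM glucose, no numeric limit stated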); conditions: rat INS-1E insulin secretion, at 10 µM, stronger effect = higher value
[3] = growth inhibition of GSK3B-pretreated HCT116 cells – cell-based, CellTiter-Glo, 0.2 to 20 µM (AID 1117336;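 active = compounds lowering colon cancer cell viability after pretreatment blocking the GSK3B kinase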); conditions: HCT116 viability after GSK3B inhibitor, at 20 µM, stronger effect = higher value
[4] = inhibition of endothelial tube formation, primary screen, imaging, VEGF stimulated, CD31 staining, tube area, NPC library (AID 1117340;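 active = compound that reduces growth-factor-driven endothelial tube area in a mixed cell culture, no cutoff stated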); conditions: VEGF-stimulated ADSC/ECFC co-culture, at 10 µM, stronger effect = higher value
[5] = glucagon-like peptide 1 release enhancers, primary assay, NCI-H716 cell line, NPC library (AID 1117341;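 active = compound raises GLP1 secretion from the human gut endocrine cells, with no numeric limit stated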); conditions: NCI-H716 cells, at 10 µM, stronger effect = higher value
[6] = HCT116 colon cancer cell growth inhibition, primary screen, CellTiter-Glo luminescence, NPC library (AID 1117342;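 active = compounds that lower survival of HCT116 colon cancer cells in the luminescence readout, no numeric limit stated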); conditions: at 20 µM (top of the series)
[7] = CellTiter-Glo luminescent readout of SW480 viability loss, NPC library primary (AID 1117343;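 active = compounds that lower viability of the colon cancer cells in the luminescence readout, with no numeric limit stated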); conditions: CellTiter-Glo luminescence; at 20 µM (top of the series) unless noted
[8] = decreased DLD-1 cellular survival, CellTiter-Glo luminescent readout, NPC compound collection, primary HTS (AID 1117346;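 active = compounds that lower survival of DLD-1 colon cancer cells in the luminescence readout, no cutoff given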); conditions: DLD-1 viability, CellTiter-Glo luminescence; at 20 µM (top of the series)
[9] = growth inhibition of DIPG glioma cells, dose response, cell-based, SU-DIPG-XVII, MIPE5.0, CellTiter-Glo, qHTS (AID 1347060; cut-off not given, nearly all actives have AC50 up to about 26 µM;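 as to AC50: cells exposed to compound for 48 hours before viability readout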); conditions: SU-DIPG-XVII viability, CellTiter-Glo ATP luminescence
[10] = growth inhibition of DIPG glioma cells, dose response, cell-based, SU-DIPG-XIII, MIPE4.0, CellTiter-Glo, qHTS (AID 1347061; cut-off not given, nearly all actives have AC50 up to about 37 µM;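 also: cells exposed to compound for 48 hours before readout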); conditions: SU-DIPG-XIII viability, CellTiter-Glo ATP luminescence
[11] = growth inhibition of DIPG glioma cells, dose response, cell-based, JHH-DIPG-1, MIPE4.0, CellTiter-Glo, qHTS (AID 1347062; cut-off not given, nearly all actives have AC50 up to about 27 µM;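 as to AC50: cells exposed to compound for two days before readout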); conditions: JHH-DIPG-1 viability, CellTiter-Glo ATP luminescence
[12] = viability loss in pontine glioma line – cell-based, SU-DIPG-XXV, MIPE5.0, CellTiter-Glo, qHTS, dose response (AID 1347065; cut-off not given, nearly all actives have AC50 up to about 26 µM;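 also: cells exposed to compound for 48 hours before ATP readout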); conditions: CellTiter-Glo ATP luminescence
[13] = SU-DIPG-VI glioma cell viability, MIPE4.0 library, CellTiter-Glo luminescence, qHTS (AID 1347066; cut-off not given, nearly all actives have AC50 up to about 30 µM;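 also: cells exposed to compound for 48 hours before readout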); conditions: CellTiter-Glo ATP luminescence
[14] = SU-DIPG-XXV glioma cell viability, MIPE5.0 library, qHTS (AID 1347068; cut-off not given, nearly all actives have IC50 up to about 30 µM;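 as to IC50: cells exposed to compound for 48 hours before viability readout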)
[15] = tested on: Aerobactin synthetase IucA (Klebsiella pneumoniae); experiment: IucA aerobactin synthetase inhibitors, biochemical, Tocris library, absorbance (AID 1345561; call rule not given here;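 also: 100% = enzyme without compound and 0% = no enzyme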); conditions: purified IucA enzyme assay, absorbance (OD) read-out; stronger effect = lower value;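 tested at 8 µM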
[16] = sensitizers of A549 cells to miR-34 induction, primary screen, imaging, A549 dox-inducible miR-34, nuclei and caspase counts (AID 1347080;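 active = compounds whose cell count with miR-34 switched on is under 0.7 times the count with it off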); conditions: A549 miR-34 inducible, Hoechst nuclei count, 48 h
[17] = viability rescue of complex I mutant cybrids, primary screen, cell-based, galactose medium, ATP luminescence (AID 1645843;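 active = z-score of at least 1.8 in each of two replicates, scored against plate mean and spread of sample wells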;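 also: positive z means more ATP and so rescue of galactose-driven cybrid death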); conditions: complex I mutant cybrid cells, 72 h, stronger effect = higher value
[18] = survival rescue of mitochondrial mutant cells in low glucose, primary screen, MELAS cybrids, Rieske KO mouse fibroblasts, CellTiter-Glo (AID 1508586;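 active = mean z-score across replicates of 1.96 or higher in either the MELAS or the Rieske mutant cell line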;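 also: z relative to plate mean and SD of compound and empty wells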)
[19] = ovarian cancer cell viability with rucaparib, profiling panel, oncology-focused library, rucaparib conditional (AID 1508598); conditions: patient-derived ovarian cancer cells, CellTiter-Glo viability, 144 h, stronger effect = lower value
[20] = stronger effect = lower value, cell number ratio, induced over uninduced
[21] = measured here: relative caspase fold change +Dox/-Dox
[22] = measured here: total cells with miR-34 induction, stronger effect = lower value
[23] = measured here: total cells without miR-34 induction

O=C(O)C(=O)Nc1cccc(-c2nn[nH]n2)c1
1.9%: nuclear beta-catenin stimulation ([1]; stimulation, at 2 µM)
inactive: nuclear beta-catenin stimulation ([1]; at 10 µM) 1.3% | insulin secretion stimulation [2] 4% | viability decrease [3] 19.5% | tube area decrease [4] 0.4% | GLP1 secretion stimulation [5] -3.2% | inhibition of viability [6] -2.9% | viability decrease (inhibition) [7] 32.2% | viability decrease (inhibition) [8] 9.1% | outcome [9] | outcome [10] | outcome [11] | outcome [12] | outcome [13] | outcome [14]

C=CCn1c(=O)n([C@@H]2O[C@H](CO)[C@@H](O)[C@H]2O)c2nc(N)[nH]c(=O)c21
2.4%: nuclear beta-catenin stimulation ([1]; stimulation, at 2 µM)
9010: cell count [16, 22]
inactive: nuclear beta-catenin stimulation ([1]; at 10 µM) 0.1% | insulin secretion stimulation [2] -0.5% | viability decrease [3] -3.9% | tube area decrease [4] 12.2% | GLP1 secretion stimulation [5] 0.6% | inhibition of viability [6] 2.2% | viability decrease (inhibition) [7] -8.4% | viability decrease (inhibition) [8] 1% | remaining activity [15] 101% | fold change [16, 20] 0.961 | z-score [17] 0.185
9380: cell count [16, 23]
1.57: fold change [16, 21]

CNC(=O)c1cc(Oc2ccc(NC(=O)Nc3ccc(Cl)c(C(F)(F)F)c3)cc2)ccn1
9.1%: nuclear beta-catenin stimulation ([1]; stimulation, at 2 µM)
inactive: nuclear beta-catenin stimulation ([1]; at 10 µM) -1.4% | insulin secretion stimulation [2] 0.4% | GLP1 secretion stimulation [5] -3.6% | fold change [16, 20] 0.979 and 1.42 | z-score ([18]; MELAS cybrid survival, CellTiter-Glo 48 h, stronger effect = higher value) -0.549 and -0.383 | viability ([19]; at 0.000305 µM, OCI-C5x cells, with rucaparib 10 µM, 100% = cells with rucaparib alone) 115% | viability ([19]; at 0.000305 µM, OCI-C5x cells, without rucaparib) 112% | viability ([19]; at 0.000305 µM, OCI-P5x cells, with rucaparib 20 µM, 100% = cells with rucaparib alone) 124% | viability ([19]; at 0.00122 µM, OCI-C5x cells, with rucaparib 10 µM, 100% = cells with rucaparib alone) 119% | viability ([19]; at 0.00122 µM, OCI-C5x cells, without rucaparib) 111% | viability ([19]; at 0.00122 µM, OCI-P5x cells, with rucaparib 20 µM, 100% = cells with rucaparib alone) 129% | viability ([19]; at 0.00488 µM, OCI-C5x cells, with rucaparib 10 µM, 100% = cells with rucaparib alone) 119% | viability ([19]; at 0.00488 µM, OCI-C5x cells, without rucaparib) 114% | viability ([19]; at 0.00488 µM, OCI-P5x cells, with rucaparib 20 µM, 100% = cells with rucaparib alone) 136% | viability ([19]; at 0.0195 µM, OCI-C5x cells, with rucaparib 10 µM, 100% = cells with rucaparib alone) 111% | viability ([19]; at 0.0195 µM, OCI-C5x cells, without rucaparib) 112% | viability ([19]; at 0.0195 µM, OCI-P5x cells, with rucaparib 20 µM, 100% = cells with rucaparib alone) 133% | viability ([19]; at 0.0195 µM, OCI-P5x cells, without rucaparib) 101% | viability ([19]; at 0.0781 µM, OCI-C5x cells, with rucaparib 10 µM, 100% = cells with rucaparib alone) 108% | viability ([19]; at 0.0781 µM, OCI-C5x cells, without rucaparib) 106% | viability ([19]; at 0.0781 µM, OCI-P5x cells, with rucaparib 20 µM, 100% = cells with rucaparib alone) 144% | viability ([19]; at 0.313 µM, OCI-C5x cells, with rucaparib 10 µM, 100% = cells with rucaparib alone) 111% | viability ([19]; at 0.313 µM, OCI-C5x cells, without rucaparib) 116% | viability ([19]; at 0.313 µM, OCI-P5x cells, with rucaparib 20 µM, 100% = cells with rucaparib alone) 144% | viability ([19]; at 0.313 µM, OCI-P5x cells, without rucaparib) 105% | viability ([19]; at 1.25 µM, OCI-C5x cells, with rucaparib 10 µM, 100% = cells with rucaparib alone) 116% | viability ([19]; at 1.25 µM, OCI-C5x cells, without rucaparib) 120% | viability ([19]; at 1.25 µM, OCI-P5x cells, with rucaparib 20 µM, 100% = cells with rucaparib alone) 155% | viability ([19]; at 1.25 µM, OCI-P5x cells, without rucaparib) 114% | viability ([19]; at 5 µM, OCI-C5x cells, with rucaparib 10 µM, 100% = cells with rucaparib alone) 123% | viability ([19]; at 5 µM, OCI-C5x cells, without rucaparib) 126% | viability ([19]; at 5 µM, OCI-P5x cells, without rucaparib) 116%
1350 and 2320: cell count [16, 23]
active: viability decrease [3] 120% | tube area decrease [4] 111% | inhibition of viability [6] 124% | viability decrease (inhibition) [7] 166% | viability decrease (inhibition) [8] 102% | AC50 [9] 14.8 µM | AC50 [10] 18.7 µM | AC50 [11] 18.7 µM | AC50 [12] 10.5 µM | AC50 [13] 20.9 µM | IC50 [14] 10.5 µM | viability ([19]; at 0.000305 µM, OCI-P5x cells, without rucaparib) 97.6% | viability ([19]; at 0.00122 µM, OCI-P5x cells, without rucaparib) 99.4% | viability ([19]; at 0.00488 µM, OCI-P5x cells, without rucaparib) 99.4% | viability ([19]; at 0.0781 µM, OCI-P5x cells, without rucaparib) 99.6% | viability ([19]; at 5 µM, OCI-P5x cells, with rucaparib 20 µM, 100% = cells with rucaparib alone) 31.8%
0.813 and 0.844: z-score ([18]; Rieske KO mouse fibroblast survival, CellTiter-Glo 72 h)
1320 and 3300: cell count [16, 22]
0.87 and 0.612: fold change [16, 21]
